Drawing on PubChem BioAssay (Tox21), this text covers Potency and outcome for 28 compounds.

The nature of assay [1]: qHTS assay to identify small molecule antagonists of the estrogen receptor alpha (ER-alpha) signaling pathway using the BG1 cell line in the presence of 0.1 nM 17-beta-estradiol - cell viability counter screen (AID 1259241). Note: nearly all actives have a fitted effect of over 40% in size. Note: potency is the fitted concentration of half-maximal effect. Put shortly: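 VM7Luc4E2 cells (endogenous ER-alpha, 4×ERE-luciferase), hormone-starved 5 days in charcoal-stripped FBS, were treated with compounds plus 0.1 nM 17beta-estradiol for 22 hr at 37C; viability read in same wells as CellTiter-Fluor live-cell protease fluorescence.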
In general terms: Quantitative high-throughput screening tests each substance at several concentrations.

Assay [2] in a line: qHTS assay to identify small molecule antagonists of the androgen receptor (AR) signaling pathway using the MDA cell line in the presence of 0.5 nM R1881 - cell viability counter screen (AID 1259242). Note: nearly all actives have a fitted effect of over 45% in size. Note: potency is the fitted concentration of half-maximal effect. Summed up:
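Counter screen for cytotoxicity run in the same wells as the AR antagonist reporter screen: MDA-kb2 cells were treated 16 hr with test compounds and 0.5 nM R1881, then live-cell protease activity was measured by fluorescence.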

Assay [3] has as its target Estrogen receptor (Homo sapiens) (UniProt P03372). Nature of the assay: qHTS assay to identify small molecule antagonists of the estrogen receptor alpha (ER-alpha) signaling pathway using the BG1 cell line in the presence of 0.1 nM 17-beta-estradiol (AID 1259244). Note: nearly all actives have a fitted effect of over 50% in size. Note: potency is the fitted concentration of half-maximal effect. Put shortly:
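Cells: VM7Luc4E2, endogenous ER-alpha, 4x ERE-luc stable. Pre-culture 5 d, phenol red-free, charcoal-stripped FBS. Plated 24 h, compound + E2 0.1 nM final, 22 h 37C/5% CO2. Readout ONE-Glo luminescence.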

The nature of assay [4]: qHTS assay to identify small molecule HDAC inhibitors (AID 1259364). Note: nearly all actives have a fitted effect of over 45% in size. Note: potency is the fitted concentration of half-maximal effect. Put shortly: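 Luminescence from a cell-permeant luminogenic class I/II HDAC substrate reports endogenous deacetylase activity in intact HCT-116 cells treated with compounds for 2 h.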
Assay [5] is described as follows: qHTS assay to identify small molecule agonists of the sonic hedgehog signaling (Shh) pathway - cell viability counter screen (AID 1259366). Note: nearly all actives have a fitted effect of over 50% in size. Note: potency is the fitted concentration of half-maximal effect. Put shortly: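 NIH/3T3-derived 3T3 Gli1-Luc cells (stable Gli1-responsive firefly luciferase reporter) were seeded, rested 4 hr at 37 C/5% CO2, then exposed to compounds in DMSO for 24 hr; viability was read by CellTiter-Fluor fluorescence in the same wells.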

The nature of assay [6]: qHTS assay to identify small molecule antagonists of the sonic hedgehog signaling (Shh) pathway - cell viability counter screen (AID 1259367). Note: nearly all actives have a fitted effect of over 55% in size. Note: potency is the fitted concentration of half-maximal effect. Put shortly:
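Using CellTiter-Fluor, viability of Gli1-Luc reporter 3T3 cells is read by fluorescence in the wells used for the Shh luciferase assay. Treatment lasts 23 hr with conditioned medium, then reagent 1 hr at 37C.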

Assay [7] is described as follows: qHTS assay to identify small molecule agonists of the sonic hedgehog signaling (Shh) pathway (AID 1259368; calls by dose curve; note: series mostly up to about 92 µM; nearly all actives have a fitted effect of over 15% in size). Put shortly: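 3T3Gli1-Luc (NIH/3T3 clone, stable Gli1-Luc); 4 hr pre-incubation, then cpd in DMSO 24 hr, 37 C/5% CO2; luciferase reagent 30 min RT; luminescence.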
Assay [8] is described as follows: qHTS assay to identify small molecule HDAC inhibitors - cell viability counter screen (AID 1259365). Note: series mostly up to about 92 µM; nearly all actives have a fitted effect of over 50% in size. Put shortly:
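Wild-type HCT-116 cells were seeded at 1,500 per well, incubated overnight at 37 C, then exposed to compounds in DMSO for 2hr. Viability was read by CellTiter-Glo luminescence after 30min at room temperature.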

Assay [9] deals with Androgen receptor (Homo sapiens) (UniProt P10275). Nature of the assay: qHTS assay to identify small molecule antagonists of the androgen receptor (AR) signaling pathway using the MDA cell line in the presence of 0.5 nM R1881 (AID 1259243). Note: nearly all actives have a fitted effect of over 50% in size. Note: potency is the fitted concentration of half-maximal effect. Put shortly: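 Luciferase luminescence is the read-out: compounds are tested for suppressing 0.5 nM R1881-driven MMTV reporter activity in MDA-kb2 cells after 16 hr at 37C.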

A short description of assay [10]: qHTS assay to identify small molecule phospholipidosis (PLD) inducers (AID 1259344; active = well fitted curve in the direction sought with a large enough effect; an effect the other way counts as inactive or inconclusive). Summed up:
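Fluorescent phospholipid staining (LipidTOX Red) measured by automated microscopy in fixed HepG2 cells after 24 h treatment; nuclei counterstained with Hoechst 33342; amiodarone as reference inducer.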

Where “and” joins values, the source holds several entries; their conditions need not be identical. Equal values may be shown once. Results filed as inconclusive are left out. Some structures have more than one record in an assay (separate samples or runs), and their calls can disagree. Calls of active or inactive are those of the source. Unless noted, calls come from the whole dose curve; as a rule, active = well fitted curve in the direction sought with a large enough effect in the repeat runs; inconclusive = weak or mixed curves; inactive = no such curve, though single readings can be large; an effect the other way counts as inactive or inconclusive.

Sequence of Androgen receptor (Homo sapiens) (P10275 whole entry, looked up): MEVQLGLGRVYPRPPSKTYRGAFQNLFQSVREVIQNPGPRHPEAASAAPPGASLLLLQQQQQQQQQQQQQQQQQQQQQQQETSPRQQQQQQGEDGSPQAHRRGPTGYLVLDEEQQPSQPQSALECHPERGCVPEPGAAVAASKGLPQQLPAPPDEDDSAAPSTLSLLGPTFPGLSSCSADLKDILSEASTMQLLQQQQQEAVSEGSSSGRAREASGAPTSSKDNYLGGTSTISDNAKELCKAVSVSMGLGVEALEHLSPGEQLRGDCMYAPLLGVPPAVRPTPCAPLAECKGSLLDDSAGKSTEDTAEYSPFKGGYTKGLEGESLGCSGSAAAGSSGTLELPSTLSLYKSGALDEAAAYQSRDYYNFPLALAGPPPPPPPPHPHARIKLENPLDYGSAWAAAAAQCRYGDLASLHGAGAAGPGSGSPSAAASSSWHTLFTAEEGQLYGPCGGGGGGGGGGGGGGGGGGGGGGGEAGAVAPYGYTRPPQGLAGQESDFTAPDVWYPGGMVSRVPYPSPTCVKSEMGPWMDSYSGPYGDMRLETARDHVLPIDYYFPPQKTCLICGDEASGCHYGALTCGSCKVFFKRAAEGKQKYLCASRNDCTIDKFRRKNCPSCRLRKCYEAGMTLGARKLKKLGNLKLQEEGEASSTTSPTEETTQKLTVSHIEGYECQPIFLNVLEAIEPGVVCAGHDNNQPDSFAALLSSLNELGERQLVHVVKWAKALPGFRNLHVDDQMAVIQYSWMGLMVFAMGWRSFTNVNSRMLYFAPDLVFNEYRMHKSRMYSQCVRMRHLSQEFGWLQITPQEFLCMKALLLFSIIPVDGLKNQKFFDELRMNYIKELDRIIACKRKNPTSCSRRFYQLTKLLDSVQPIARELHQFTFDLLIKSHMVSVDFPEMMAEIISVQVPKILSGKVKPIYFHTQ
Sequence of Estrogen receptor (Homo sapiens) (P03372 whole entry, looked up): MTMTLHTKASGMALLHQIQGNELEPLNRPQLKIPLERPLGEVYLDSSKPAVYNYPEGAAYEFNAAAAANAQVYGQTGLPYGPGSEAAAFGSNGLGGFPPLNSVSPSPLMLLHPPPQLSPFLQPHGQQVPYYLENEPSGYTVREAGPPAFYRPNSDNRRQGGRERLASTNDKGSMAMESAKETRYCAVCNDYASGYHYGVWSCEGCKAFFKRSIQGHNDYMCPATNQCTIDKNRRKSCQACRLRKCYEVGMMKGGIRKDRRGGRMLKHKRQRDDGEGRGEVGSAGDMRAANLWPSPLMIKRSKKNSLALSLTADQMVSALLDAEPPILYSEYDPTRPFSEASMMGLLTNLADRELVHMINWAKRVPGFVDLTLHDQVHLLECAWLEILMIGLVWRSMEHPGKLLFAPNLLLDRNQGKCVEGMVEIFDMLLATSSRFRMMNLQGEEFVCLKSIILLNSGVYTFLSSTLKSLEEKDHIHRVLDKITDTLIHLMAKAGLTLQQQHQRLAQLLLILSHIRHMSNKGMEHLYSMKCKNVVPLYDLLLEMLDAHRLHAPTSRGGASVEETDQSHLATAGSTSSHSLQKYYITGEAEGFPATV

In the case of `CCOP(=S)(OCC)SCSC(C)(C)C`, the Potency result in assay [1], in assay [2], in assay [3], in [4], in [5] and in assay [6] was “inactive” each time. Besides, the Potency result in [7] was “inactive”.
In the case of `CC(C)(O)C#N`, the Potency result in assay [1], in assay [2], in assay [4], in assay [5], in assay [6] and in [7] was “inactive” throughout.
On to `Brc1ccc(Br)cc1`, for which the Potency result in assay [1], in [2], in assay [4], in [8], in [5] and in assay [6] was “inactive” throughout. In addition, the Potency result in assay [7] is “inactive”.
Consider `O=C1C(Cl)=C(Cl)C(=O)c2ccccc21`, for which the Potency was 24.4 µM (active) in assay [1]; 43.4 µM (active) in assay [2]; 12.2 µM (active) and 19.3 µM (active) in assay [3]; 4.34 µM (active) in assay [5]; 4.87 µM (active) in assay [6]. Moreover, the Potency result in assay [7] is “inactive”.
Consider `CCNc1nc(Cl)nc(NC(C)(C)C#N)n1`, for which the Potency entry in [1], in assay [2], in assay [4], in assay [8], in assay [5] and in [6] was “inactive” each time. The Potency entry in [7] is “inactive”.
Turning to `CC1(C)C(C(=O)OC(C#N)c2cccc(Oc3ccccc3)c2)C1(C)C` (stereo not drawn), the Potency result in [1], in assay [2], in assay [4], in assay [8], in [5] and in assay [6] was “inactive” throughout. Besides, the Potency result in assay [7] was “inactive”. In addition, in assay [3], the Potency was 54.9 µM (active) and inactive.
For the compound `CCOP(=S)(OCC)OP(=S)(OCC)OCC`, the Potency result in assay [1], in assay [9], in [4], in assay [8], in assay [5] and in assay [6] was “inactive” throughout. Also, the Potency result in assay [7] is “inactive”.
With `Cl`, the Potency entry in assay [1], in assay [2], in [4], in [8], in assay [5] and in assay [6] was “inactive” in each case. The Potency result in assay [7] was “inactive”.
`CCC[CH2][Sn]([Cl])([Cl])[CH2]CCC`: the Potency was 1.74 µM (active) and 2.43 µM (active) in assay [1]; 874 nM (active) and 611 nM (active) in assay [2]; 1.23 µM (active) and inactive in assay [3]; 276 nM (active) and 433 nM (active) in assay [5]; 552 nM (active) and 770 nM (active) in [6]. For the same compound, the Potency result in assay [4] and in [7] was “inactive” each time.
For the compound `CN(C)c1ccccc1`, the Potency result in assay [1], in assay [2], in [4], in assay [8], in assay [5] and in [6] was “inactive” each time. Moreover, the Potency result in assay [7] is “inactive”.
Regarding `CS(=O)(=O)NC(=O)c1cc(Oc2ccc(C(F)(F)F)cc2Cl)ccc1[N+](=O)[O-]`, the Potency entry in [1], in assay [2], in assay [4], in [8], in assay [5] and in assay [6] was “inactive” each time. Moreover, the Potency result in [7] is “inactive”.
For the compound `O=C1Nc2ccc(Cl)cc2C(c2ccccc2)=NC1O` (stereo not drawn), the Potency entry in [1], in [2], in [4], in [8], in assay [5] and in [6] was “inactive” throughout. The Potency entry in assay [7] was “inactive”. The result in [10] was inactive.
For `Cc1cc(Cl)ccc1N=CN(C)C`, the Potency entry in [1], in assay [2], in assay [4], in assay [5], in assay [6] and in assay [7] was “inactive” throughout.
As to `CCCCC(C#N)(Cn1cncn1)c1ccc(Cl)cc1` (stereo not drawn), the Potency result in [1], in assay [2], in assay [3], in assay [4], in [5] and in assay [6] was “inactive” each time. For the same compound, the Potency result in assay [7] was “inactive”.
As for `Cc1cccc(N=Nc2ccc(N(C)C)cc2)c1`, the Potency in assay [1] was 27.3 µM (active); in assay [4] it was 3.5 µM (active) and 6.86 µM (active); in assay [5] it was 35 µM (active). The Potency entry in assay [2] and in [3] was “inactive” throughout.
Take `C=CC(Cl)CCl` (stereo not drawn): the Potency entry in [1], in [9], in [4], in assay [8], in assay [5] and in [6] was “inactive” throughout. In addition, in assay [7], the Potency entry is “inactive”.
`CCOP(=O)(OCC)OCC`: the Potency result in assay [1], in assay [2], in assay [4], in [8], in assay [5] and in [6] was “inactive” throughout. Moreover, the Potency entry in [7] is “inactive”.
On to `O=C1CCCO1`, for which the Potency entry in assay [1], in assay [9], in assay [4], in assay [8], in [5] and in assay [6] was “inactive” throughout. The Potency entry in [7] was “inactive”.
For the compound `CC(O)CN(CC(C)O)CC(C)O` (stereo not drawn), the Potency result in assay [1], in assay [2], in assay [4], in assay [8], in assay [5] and in assay [6] was “inactive” each time. Also, in [7], the Potency result is “inactive”.
With `CCNCC`, the Potency entry in [1], in assay [2], in assay [4], in [8], in [5] and in assay [6] was “inactive” each time. Moreover, the Potency entry in assay [7] is “inactive”.
Take `OC(c1ccc(Cl)cc1)(c1cncnc1)c1ccccc1Cl` (stereo not drawn): the Potency result in [1], in [4], in assay [8], in assay [5], in [6] and in [7] was “inactive” each time. Also, in assay [2], the Potency was 27.8 µM (active) and inactive.
For `O=NN(c1ccccc1)c1ccccc1`, the Potency entry in assay [1], in assay [2], in [3], in assay [4], in [5] and in assay [6] was “inactive” each time. Further, the Potency entry in [7] was “inactive”.
Take `ClC(Cl)(Cl)Br`: the Potency entry in assay [1], in assay [2], in [4], in assay [8], in assay [5] and in assay [6] was “inactive” throughout. The Potency entry in assay [7] is “inactive”.
Take `CC(C)(c1ccc(OCC2CO2)cc1)c1ccc(OCC2CO2)cc1` (stereo not drawn): the Potency result in assay [1], in assay [9], in assay [3], in assay [4], in assay [8] and in assay [5] was “inactive” throughout. Besides, the Potency entry in assay [6] and in assay [7] was “inactive” throughout.
Turning to `CCCCCCCCCc1ccc(O)cc1`, the Potency entry in assay [1], in [2], in assay [3], in [4], in [5] and in assay [6] was “inactive” throughout. The Potency result in [7] was “inactive”.
In the case of `c1ccc(C2CO2)cc1` (stereo not drawn), the Potency entry in assay [1], in assay [2], in [4], in [5], in assay [6] and in assay [7] was “inactive” throughout.
In the case of `C[C@]12CC[C@H]3[C@@H](CCC4=CC(=O)CC[C@@H]43)[C@@H]1CC[C@@H]2O`, the Potency result in assay [1], in assay [3], in assay [4], in [8], in assay [5] and in [6] was “inactive” in each case. In assay [7], the Potency entry is “inactive”. Also, the result in assay [10] was inactive.
For the compound `COP(=S)(OC)SCn1nnc2ccccc2c1=O`, the Potency entry in assay [1], in assay [4], in assay [8], in assay [5] and in assay [7] was “inactive” throughout. Also, the Potency in assay [9] was 23.9 µM (active) and 17.2 µM (active).
